Here are results for 40 compounds from PubChem BioAssay (Tox21).

Inconclusive results are not listed. Where a call stands in place of a potency, no number is given. Activity calls are given as the source filed them. The call rests on the fitted dose curve; in most records, active means well fitted cell-killing curve with a large enough effect in the repeat runs; inconclusive means weak or mixed curves, or effect the other way; inactive means flat fitted curve, though single readings scatter.

A short description of the assay: cAMP Responsive Elements (CRE) small molecule agonists, cell-based qHTS assay: qHTS cell viability counter screen (AID 2060914).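 Further: viability read after 3 h of compound exposure; nearly all actives have a fitted effect of over 50% in size.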 Particulars: CRE-bla HEK293T viability, CellTiter-Glo luminescence, 5 h; series mostly up to 92.4 µM. The text has this:
National Center for Advancing Translational Sciences [NCATS]
Division of Preclinical Innovation [DPI]
U.S. Environmental Protection Agency [EPA]
National Institutes of Environmental Health Sciences [NIEHS]
National Toxicology Program [NTP]
U.S. Food and Drug Administration [FDA]
CREB (cyclic-AMP Responsive Element Binding Protein) is a cellular transcription factor. It binds to certain DNA sequences called cAMP Responsive Elements (CRE) and regulates the transcription of the genes. […] This cell line can be used to find agonists/antagonists of the cyclic AMP signaling pathway. The activation of the report gene under culture conditions can be detected by fluorescence intensity. This cell line has been used to screen the Tox21 10K compound library to identify agonists that induce oxidative stress. The cytotoxicity of the Tox21 compound library against the CRE-bla cell line was tested in parallel by measuring the cell viability using CellTiter-Glo assay (Promega, Madison, WI) in the same wells.
Tox21 Assay Protocol Summary:
CRE-bla Hek 293T cells were suspended in assay medium (DMEM containing 10% dialyzed FBS, 0.1 mM NEAA, 1 mM sodium pyruvate and 25 mM HEPES) and dispensed at 2,000 cells/5 uL /well into 1536-well black wall/clear bottom plates using a Multidrop Combi (ThermoFisher Scientific, Waltham, MA) dispenser. After the assay plates were incubated at 37 C/5% CO2 for 18 hrs, 23 nL of compounds dissolved in DMSO, positive controls or DMSO only was transferred to the assay plate by a pintool workstation (Kalypsys, San Diego, CA). After the plates were incubated at 37 C/5% CO2 for 3 hrs, 1 uL of LiveBLAzer B/G FRET substrate (Invitrogen, Carlsbad, CA) was added to each well using Bioraptr Flying Reagent Dispenser (FRD, Aurora Discovery, San Diego, CA). The plates were incubated at room temperature for 2 h, then fluorescence intensities were measured using an Envision plate reader (PerkinElmer, Shelton, CT) at Excitation 405nm, Emission 460nm and 530nm. The % activity was determined from the ratio of 460nm/530nm. For cell viability readout that measures cytotoxicity, 4 uL /well of CellTiter-Glo reagent was added into the assay plates using Bioraptr FRD. After 30 min incubation at room temperature, the luminescence intensity in the assay plates was measured using a ViewLux (PerkinElmer, Shelton, CT) plate reader.
As for `C=CCc1ccccc1O`, the Potency entry was “inactive”.

On to `CCC(C)Br` (stereo not given), for which the Potency entry is “inactive”.

`Nc1cc2c3c(c1)C(c1ccccc1)=N[C@@H](NC(=O)c1cccnc1)C(=O)N3CC2`: the Potency entry was “inactive”.

Regarding `c1ccc(-c2cccc(-c3ccccc3)c2)cc1`, the Potency result was “inactive”.

With `O=[N+]([O-])c1cc(Cl)c(Cl)c(Cl)c1`, the Potency entry was “inactive”.

In the case of `CCOP(=S)(OCC)SCSP(=S)(OCC)OCC`, the Potency result was “inactive”.

For `ClCCBr`, the Potency entry was “inactive”.

As to `Cc1nc2ccccc2c(=O)n1-c1ccccc1Cl`, the Potency entry was “inactive”.

On to `O=[N+]([O-])[O-].[Tl+]`, for which the Potency entry is “inactive”.

Take `Nc1cc(Cl)ccc1O`: the Potency result was “inactive”.

With `N#C/C(N)=C(/N)C#N`, the Potency entry is “inactive”.

Consider `CC(C)=CCN1CC[C@@]2(C)c3cc(O)ccc3C[C@@H]1[C@@H]2C`, for which the Potency entry is “inactive”.

As for `Cc1c(COC(=O)[C@@H]2[C@H](/C=C(\Cl)C(F)(F)F)C2(C)C)cccc1-c1ccccc1`, the Potency result is “inactive”.

For `CC(C)OC(=O)Nc1ccccc1`, the Potency result was “inactive”.

As to `CCCCCCCCCCCCCN1CC(C)OC(C)C1` (stereo not given), the Potency entry was “inactive”.

As for `C[N+](C)(C)Cc1ccccc1`, the Potency entry was “inactive”.

As to `CCOP(=S)(OCC)Oc1ccc([N+](=O)[O-])cc1`, the Potency result was “inactive”.

As to `O=[N+]([O-])c1ccc([As](=O)(O)O)cc1`, the Potency entry was “inactive”.

As for `C=C(C)[C@H]1Cc2c(ccc3c2O[C@@H]2COc4cc(OC)c(OC)cc4[C@@H]2C3=O)O1`, the Potency result was “inactive”.

`O=C(Oc1ccc(Br)cc1)N1CCN2CCC1CC2`: the Potency result was “inactive”.

Turning to `N#Cc1ccccc1N`, the Potency entry is “inactive”.

Consider `COCC(=O)N(c1c(C)cccc1C)[C@H](C)C(=O)OC`, for which the Potency entry was “inactive”.

`COC(=O)c1ccccc1S(=O)(=O)NC(=O)Nc1nc(C)nc(OC)n1`: the Potency result was “inactive”.

On to `CCCCCCBr`, for which the Potency result is “inactive”.

With `COc1ccc(C(CN(C)C)C2(O)CCCCC2)cc1` (stereo not given), the Potency entry was “inactive”.

As for `CC(=O)c1ccc(-c2ccccc2)cc1`, the Potency entry was “inactive”.

Regarding `C1=CCC=C1`, the Potency entry was “inactive”.

As to `Cn1cc(C2=C(c3cn(C4CCN(Cc5ccccn5)CC4)c4ccccc34)C(=O)NC2=O)c2ccccc21`, the Potency result was “inactive”.

For the compound `C1CC2OC2CC1C1CO1` (stereo not given), the Potency result is “inactive”.

For `ClCC1CO1` (stereo not given), the Potency result was “inactive”.

In the case of `CC(CC(C#N)(c1ccccc1)c1ccccc1)N(C)C` (stereo not given), the Potency entry was “inactive”.

As for `CC1=C(C(=O)Nc2ccccc2)SCCO1`, the Potency result is “inactive”.

For the compound `Cc1cc(C)nc(Nc2ccccc2)n1`, the Potency result is “inactive”.

In the case of `N#CC(CCc1ccc(Cl)cc1)(Cn1cncn1)c1ccccc1` (stereo not given), the Potency result is “inactive”.

As to `Nc1ccccc1C(=O)OCCc1ccccc1`, the Potency result is “inactive”.

Turning to `CC(C)(O)c1cnn2c(-c3ccc(F)c(-c4c(F)cccc4C#N)c3)cnc2n1`, the Potency entry was “inactive”.

Consider `COc1ccccc1N1CCNCC1`, for which the Potency entry was “inactive”.

Take `Brc1c(Br)c(Br)c(Oc2c(Br)c(Br)c(Br)c(Br)c2Br)c(Br)c1Br`: the activity change, negative = cytotoxicity is 4.51% [at 18.9 µM] (inactive).

On to `CN(C)CCO`, for which the Potency result is “inactive”.

Turning to `CCCCCCCCP(=O)(O)O`, the Potency entry is “inactive”.
